The list is not random: actives were taken first. Their share in the collection is about 0.9%.
B2AR arrestin: agonists driving beta-arrestin recruitment to human beta2-adrenergic receptor; beta-arrestin recruitment to beta2AR, cell-based reporter; Potency, µM (series often up to 46.1 µM), inactives show at the top dose activation, most hits filed as activators; 330,000 compounds, 0.02% hits; AID 492947;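 further: potency means the concentration at half of the fitted maximal effect; 0% = DMSO controls and full agonism = EC100 isoproterenol or metaproterenol; nearly all actives have a fitted effect of over 65% in size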
Six1-Eya2 blk: inhibitors of human Six1/Eya2 interaction. AlphaScreen GST-Six1/His-Eya2 binding, biochemical; active compounds read low. activity change, % (test concentration not listed). 360,000 compounds, 0.56% hits; in the data active means activity change below about -65%; inconclusive means mostly about -30% to -63%
Target sequence (O00167 whole entry, looked up): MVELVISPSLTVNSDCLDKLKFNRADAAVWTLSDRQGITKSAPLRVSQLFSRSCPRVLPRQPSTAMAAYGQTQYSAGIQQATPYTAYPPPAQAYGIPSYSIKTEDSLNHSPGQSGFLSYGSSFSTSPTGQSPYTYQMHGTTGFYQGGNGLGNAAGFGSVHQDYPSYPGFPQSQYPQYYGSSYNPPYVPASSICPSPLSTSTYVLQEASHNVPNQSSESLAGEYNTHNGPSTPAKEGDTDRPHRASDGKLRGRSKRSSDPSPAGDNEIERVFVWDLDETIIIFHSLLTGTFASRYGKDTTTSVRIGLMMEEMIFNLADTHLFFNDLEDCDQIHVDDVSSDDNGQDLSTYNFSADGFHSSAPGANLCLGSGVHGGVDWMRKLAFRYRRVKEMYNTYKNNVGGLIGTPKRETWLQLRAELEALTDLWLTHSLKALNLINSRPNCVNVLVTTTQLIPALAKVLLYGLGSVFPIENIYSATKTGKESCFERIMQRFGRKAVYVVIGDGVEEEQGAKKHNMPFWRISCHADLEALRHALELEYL
Target sequence (Q15475 whole entry, looked up): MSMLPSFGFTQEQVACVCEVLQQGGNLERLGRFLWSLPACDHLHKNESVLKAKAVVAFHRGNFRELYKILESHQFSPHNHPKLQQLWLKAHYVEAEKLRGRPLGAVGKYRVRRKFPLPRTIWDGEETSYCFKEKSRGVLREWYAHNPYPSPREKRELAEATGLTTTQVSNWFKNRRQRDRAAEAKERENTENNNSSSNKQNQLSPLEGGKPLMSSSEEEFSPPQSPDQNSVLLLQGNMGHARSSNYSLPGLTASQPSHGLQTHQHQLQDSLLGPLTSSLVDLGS
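Homogeneous AlphaScreen proximity assay pairing GST-Six1 with His-tagged Eya2 (added as 5X mix: 250 nM and 500 nM) in 50 mM Tris pH 8.0, 300 mM NaCl, 1 mM TCEP. Glutathione donor and nickel acceptor beads; 1 h, 37 °C, dark.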
CtBP-E1A blk: blocks the CtBP interaction with E1A; AlphaScreen GST-E1A/His-CtBP binding, 1536-well; active compounds read low; activity change, % (no concentration beside the values); 340,000 compounds, 0.49% hits; in the data active means activity change below about -65%; inconclusive means mostly about -30% to -63%
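In 5 uL wells, 23 nL compound meets equimolar GST-E1A and His-CtBP (5X stock 125 nM each) for 2 h, 37 °C. Beads (5X, 50 ug/mL) then 1 h, 37 °C, dark.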
L3MBTL1 inh: inhibitors of human L3MBTL1 | AID 485360 | Potency, µM (top dose mostly 57.1 µM), inactives show at the highest dose activity, negative = inhibition, most hits filed as inhibitors | AlphaScreen L3MBTL1–H3K9me1 peptide binding | 230,000 compounds, 0.66% hits; further: potency means the concentration at half of the fitted maximal effect; nearly all actives have a fitted effect of over 60% in size
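First, the protein-peptide complex forms for 30 min at room temperature (L3MBTL1 50 nM, biotinylated H3K9me1 peptide 75 nM). Next, compounds are pin-transferred and incubated 30 min. Finally, AlphaScreen beads are added and read after 30 min.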
Eya2 inh: blocks the phosphatase activity of human Eya2. O00167. recombinant Eya2, OMFP fluorescence dephosphorylation (OMFP is methylfluorescein phosphate). Potency, µM (highest dose often 76.9 µM), for the others: at the highest dose activity, negative = inhibition, most hits filed as inhibitors. 330,000 compounds, 0.006% hits. AID 488837; further: potency means the concentration at half of the fitted maximal effect
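Eya2 protein (added as 0.2 uM solution) was preincubated with compound for 10 min at ambient temperature in 50 mM HEPES pH 7.5, 50 mM NaCl, 5 uM MgCl2, 0.05% BSA, 1 mM DTT. OMFP (added at 50 uM) then reacted 10 min; fluorescence read at 485/525 nm.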
* marks the source's active call; other numbers are inactive results; ? = inconclusive; / = not tested or not shown; [ ] = dose if it differs, or a comment. Unless noted, the call rests on the fitted dose curve; in most records, active means well fitted curve in the direction sought with a large enough effect; inconclusive means small, poorly fitted or top-dose-only effect, or another doubt; inactive means no such curve, though single readings can be large; an effect the other way counts as inactive or inconclusive. Unless noted, on the % scale 0 is the no-effect control and ±100 the full control effect.

SMILES	B2AR arrestin	Six1-Eya2 blk	CtBP-E1A blk	L3MBTL1 inh	Eya2 inh
Cc1onc(-c2ccccc2)c1C(=O)NC(=S)NNC(=O)c1ccc(O)cc1	-1%	-9	-4	34%	0%
O=C(N/N=C\c1cccc([N+](=O)[O-])c1O)C1COc2ccccc2O1 (stereo unspecified)	-1%	-88*	-96*	-15%	-7%
Cc1nnsc1C(=O)N/N=C/c1ccc2ccccc2c1O	-1%	-87*	-71*	2µM*	6%
O=C(NCc1ccccn1)c1ccc2c(=O)n3nc(Nc4ccccc4)sc3nc2c1	-1%	-12	-19	/	9%
CCc1ccc2[nH]c(=O)c(C3C(C#N)=C(N)Oc4c3ccc3cccnc43)cc2c1 (stereo unspecified)	0%	?	-86*	-3%	9%
Cn1c2cc([N+](=O)[O-])sc2c2cnn(Cc3ccccc3F)c(=O)c21	0%	/	/	-12%	-6%
O=C(c1coc(=O)c(Br)c1)N1CCOCC1	0%	-6	4	14µM*	19%
O=C(CNC(=O)c1ccccc1Br)N/N=C/c1cc(Br)ccc1O	0%	?	-73*	/	7%
COc1ccc2c(c1)-c1c(sn(-c3ccccc3)c1=S)C(C)(C)N2	-1%	-17	-5	32µM*	-9%
COC(=O)c1ccc(OC(=O)c2cccs2)cc1	0%	-68*	4	41%	-17%
CCC(=O)c1ccc(OC(=O)c2cccs2)cc1	/	?	-6	/	/
COc1ccc(CCn2c(=N)c(C(=O)NCc3ccco3)cc3c(=O)n4ccccc4nc32)cc1	0%	-75*	-83*	-6%	4%
COc1cc2c(cc1OC)C(c1ccccc1)N(C(=O)c1cccc(S(C)(=O)=O)c1)CC2 (stereo unspecified)	0%	-1	-1	/	2%
CCC(=O)NC(c1cccs1)c1cc([N+](=O)[O-])c2cccnc2c1O (stereo unspecified)	1%	-85*	-83*	10µM*	-5%
CCOc1ccc(CN2CCN(CCCc3ccccc3)CC2CCO)cc1 (stereo unspecified)	-4%	0	-14	5%	-2%
N#Cc1ccc2c(c1)C[C@]1(c3ccsc3)OC3=C(C(=O)OC4(CCCCC4)C3)C2O1	0%[9.22 µM]	/	/	/	3%[15.4 µM]
O=C1NC(c2cccc3ccccc23)Nc2ccccc21 (stereo unspecified)	/	2	5	/	/
O=C(N/N=C/c1ccccc1Br)c1cccc(S(=O)(=O)N2CCOCC2)c1	0%	-11	-10	-1%	-17%
COc1ccc(C(NC(=O)c2cccnc2)c2cc(Cl)c3cccnc3c2O)cc1OC (stereo unspecified)	0%	-91*	-92*	?	4%
CC(C)c1ccc(NC(=O)[C@@H]2CCC(=O)N2C2OC(=O)c3ccccc32)cc1 (stereo partly specified)	-1%	-1	2	/	-9%
CCOC(=O)c1cnc(-n2nc(C)cc2C)nc1NC	18µM*	-21	?	-3%	9%
CCC(C)[C@@H](N)C(=O)N/N=C/c1cccc2nccnc12 (stereo partly specified)	0%	-87*	-71*	-1%	6%
CCCn1nc(NS(=O)(=O)c2cccc3nonc23)c2cc3ccccc3nc21	-1%	-9	?	/	-9%
Cc1ccc(NC(=S)c2nc3ccccc3[nH]2)c(C)c1	0%	-72*	?	?	-9%
Cc1cc(C)c2cc3c(N)c(C(=O)Nc4c(C)[nH]c(=O)[nH]c4=O)sc3nc2c1	-1%	-71*	-14	11%	-4%
SMILES	B2AR arrestin	Six1-Eya2 blk	CtBP-E1A blk	L3MBTL1 inh	Eya2 inh
COc1ccc(S(=O)(=O)N2CCOCC2)cc1NC(=O)c1cccs1	0%	?	?	4%	-11%
Cc1cc(C)c2cc3c(N)c(C(=O)N4CCOCC4)sc3nc2c1	0%	0	0	-1%	-1%
O=C(N/N=C/c1ccccc1C(=O)O)c1ccncc1	0%	6	0	2%	-1%
CCOC(=O)Cc1csc(NC(=O)CSc2nccn2C)n1	0%	1	-9	/	8%
CC1(C(=O)Nc2ccc3c(c2)OCO3)CCN1C(=O)CCc1ccc(Cl)cc1Cl (stereo unspecified)	/	-12	-6	/	/
O=[N+]([O-])c1ccccc1/C=N/N1CCN(Cc2ccccc2)CC1	-1%	?	-29	?	-7%
COc1cc(NC(=O)c2cccc3c2C(=O)N(C2CCCCC2)C3)cc(OC)c1OC	-1%	-15	?	/	-7%
CCCCC(=O)NC(c1ccccc1)c1ccc2cccnc2c1O (stereo unspecified)	5%	-66*	?	-28%	-6%
COc1ccc(C(=O)N/N=C/C(Br)=C/c2ccccc2)cc1	?	-7	?	-1%	-1%
O=C1C(NS(=O)(=O)c2ccc(Cl)cc2)=C(N2CCCCC2)C(=O)c2ccccc21	0%	-80*	-81*	25µM*	3%
CC(=O)C1=C(C)OC(N)=C(C#N)C1c1cc2cccc(C)c2nc1Cl (stereo unspecified)	0%	0	-4	1%	-3%
Cc1ccc(C)c(N=Nc2ccc(O)c3ncccc23)c1	0%	?	?	/	16%
C[C@H](NC(=O)c1ccco1)C(=O)Nc1nc(-c2ccccn2)cs1	/	-89*	-89*	/	/
CN(C)c1ccc(N=Nc2ccccc2C(=O)OCC(=O)N(C)c2ccccc2)cc1	2%	-67*	-66*	?	-7%
CCOc1ccc(N=Nc2ccc(O)c3ncccc23)cc1	-1%	-13	?	/	1%
O=C(N/N=C/C(Br)=C/c1ccccc1)c1ccccc1[N+](=O)[O-]	0%	-21	-92*	-2%	-7%
COc1ccc(/C=C2\CCn3c2nc2cc(C(=O)O)ccc2c3=O)cc1OC	0%	-21	-7	/	4%
COc1cccc(/C=N/NC(=O)Cn2nc(C)c([N+](=O)[O-])c2C)c1O	-1%	-95*	-94*	-5%	-10%
Nc1nc(-c2ccccc2)c(N=Nc2cccc3ccccc23)s1	-1%	-78*	-93*	18µM*	-17%
COc1ccc(C)cc1NC(=O)CSc1ccc(-c2sc(C)nc2C)nn1	11%	-18	-15	/	3%
CCCCNc1nc(=S)[nH]c2cc(OC)c(OC)cc12	3%	-91*	-93*	/	18%
COc1cccc(-n2c(SCc3cc(=O)oc4cc(O)c(O)cc34)nc3ccccc3c2=O)c1	1%	-24	-2	32µM*	4%
Cc1ccc2nc3ccc(N4CCCC4)nn3c(=O)c2c1	-1%	-8	-8	6%	11%
COc1ccccc1N1CCN(Cc2ccc(O)c3ncccc23)CC1	?	-91*	-90*	/	2%
O=C(Nc1ccc2nc3n(c(=O)c2c1)CCCC3)c1cc([N+](=O)[O-])ccc1F	-1%	-29	-15	-4%	-2%
N#Cc1ccc(C(=O)Nc2ccc3ccccc3c2)cc1	0%	8	3	/	4%
NCCc1nnc(SCC(=O)Nc2cccc(Cl)c2)o1	0%	-1	/	/	-2%
